Measured values published in PubChem BioAssay (EPA / NIEHS).
Active and inactive are the calls of the source. Rule for the calls: active = hit-call score of the fitted dose curve at least 0.9, where 1 is the maximum; inactive = score below 0.9.

Columns and labels:
Settings in all cases: mRNA level, 48 h; actives raise or lower the signal
[1] = read-out: Insulin Like Growth Factor 1 (IGF1), IGF1 (gene 3479); assay: LTEA_HepaRG_IGF1: Life Technologies and Expression Analysis (LTEA) Assay for Insulin Like Growth Factor 1 (IGF1) using HepaRG (AID 2283506)
Outline: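 Differentiated human HepaRG cells were dosed for 48 h in serum-free induction medium with 0.5% DMSO, eight half-log concentrations up to 100 uM, in duplicate. IGF1 mRNA was quantified by qRT-PCR normalized to ACTB, GAPDH, POLR2A; bidirectional fitting versus DMSO.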

[2] = read-out: Intercellular Adhesion Molecule 1 (ICAM1), ICAM1 (gene 3383); assay: LTEA_HepaRG_ICAM1: Life Technologies and Expression Analysis (LTEA) Assay for Intercellular Adhesion Molecule 1 (ICAM1) using HepaRG (AID 2283507)
Outline: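 Using the human liver line HepaRG, compounds are tested in duplicate over 48 h at concentrations up to 100 uM. Expression is determined by TaqMan qRT-PCR, normalized to endogenous controls, and analysed relative to 0.5% DMSO vehicle.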

[3] = read-out: Insulin-like growth factor-binding protein 1 (IGFBP1), IGFBP1 (gene 3484); assay: LTEA_HepaRG_IGFBP1: Life Technologies and Expression Analysis (LTEA) Assay for Insulin-like growth factor-binding protein 1 (IGFBP1) using HepaRG (AID 2283508)
Outline: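 HepaRG, 48 h, 8 conc. (max 100 uM, half-log), duplicates, 0.5% DMSO. Readout: TaqMan qRT-PCR, ACTB/GAPDH/POLR2A normalisation. Fit: bidirectional vs DMSO.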

[4] = read-out: Interleukin 6 (IL6), IL6 (gene 3569); assay: LTEA_HepaRG_IL6: Life Technologies and Expression Analysis (LTEA) Assay for Interleukin 6 (IL6) using HepaRG (AID 2283509)
Outline: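 Differentiated human HepaRG cells, plated 48 h then switched to serum-free induction medium, were exposed in duplicate for 48 h to eight half-log concentrations up to 100 uM in 0.5% DMSO. IL6 mRNA measured by qRT-PCR, normalized to ACTB/GAPDH/POLR2A.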

[5] = read-out: Interleukin 6 Receptor (IL6R), IL6R (gene 3570); assay: LTEA_HepaRG_IL6R: Life Technologies and Expression Analysis (LTEA) Assay for Interleukin 6 Receptor (IL6R) using HepaRG (AID 2283510)
Outline: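 Differentiated human HepaRG cells, plated 48 h then switched to serum-free induction medium, were dosed in duplicate for 48 h at eight half-log concentrations up to 100 uM in 0.5% DMSO. IL6R mRNA quantified by qRT-PCR, normalized to ACTB/GAPDH/POLR2A; bidirectional fit versus DMSO.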

[6] = read-out: Potassium channel subfamily K member 1 (KCNK1), KCNK1 (gene 3775); assay: LTEA_HepaRG_KCNK1: Life Technologies and Expression Analysis (LTEA) Assay for Potassium channel subfamily K member 1 (KCNK1) using HepaRG (AID 2283511)
Outline: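 Differentiated human HepaRG cells in serum-free induction medium were exposed in duplicate for 48 h to 8 half-log concentrations up to 100 uM in 0.5% DMSO. KCNK1 mRNA was measured by TaqMan qRT-PCR, normalized to ACTB, GAPDH and POLR2A, and fitted bidirectionally versus DMSO.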

[7] = read-out: Keratin 19 (KRT19), KRT19 (gene 3880); assay: LTEA_HepaRG_KRT19: Life Technologies and Expression Analysis (LTEA) Assay for Keratin 19 (KRT19) using HepaRG (AID 2283512)
Outline: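 Readout is qRT-PCR of KRT19 mRNA, normalized to ACTB, GAPDH and POLR2A, from HepaRG cells treated 48 h with eight-point half-log dilutions topping at 100 uM. Activity in either direction is scored relative to 0.5% DMSO vehicle.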

[8] = read-out: JUN Transcription Factor, JUN (gene 3725); assay: LTEA_HepaRG_JUN: Life Technologies and Expression Analysis (LTEA) Assay for JUN Transcription Factor using HepaRG (AID 2283513)
Outline: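 Differentiated HepaRG cells were exposed to chemicals for 48 h in serum-free induction medium, 8 concentrations from 100 uM in half-log steps, 0.5% DMSO vehicle, in duplicate. JUN mRNA was quantified by TaqMan qRT-PCR, normalized to ACTB, GAPDH, POLR2A.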

[9] = read-out: Lipase C (LIPC), LIPC (gene 3990); assay: LTEA_HepaRG_LIPC: Life Technologies and Expression Analysis (LTEA) Assay for Lipase C (LIPC) using HepaRG (AID 2283514)
Outline: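 Differentiated human HepaRG cells in serum-free induction medium were exposed in duplicate for 48 h to eight concentrations (top 100 uM, half-log steps, 0.5% DMSO). LIPC mRNA was quantified by TaqMan qRT-PCR, normalized to ACTB, GAPDH and POLR2A, with bidirectional fitting versus DMSO.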

[10] = read-out: Lipoprotein lipase (LPL), LPL (gene 4023); assay: LTEA_HepaRG_LPL: Life Technologies and Expression Analysis (LTEA) Assay for Lipoprotein lipase (LPL) using HepaRG (AID 2283515)
Outline: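 Differentiated human HepaRG cells in serum-free induction medium were exposed in duplicate for 48 h to eight half-log concentrations (top 100 uM) in 0.5% DMSO. LPL mRNA was quantified by TaqMan qRT-PCR, normalized to ACTB, GAPDH and POLR2A.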

[11] = read-out: MicroRNA 122 (MIR122), gene 406906; assay: LTEA_HepaRG_MIR122: Life Technologies and Expression Analysis (LTEA) Assay for MicroRNA 122 (MIR122) using HepaRG (AID 2283516); note: the transcript read is the microRNA miR-122
Outline: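 Differentiated human HepaRG cells were exposed 48 h in serum-free induction medium to eight half-log concentrations (top 100 uM, 0.5% DMSO). Transcript level was measured by TaqMan qRT-PCR, normalized to ACTB, GAPDH and POLR2A, and fitted bidirectionally versus DMSO.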

[12] = read-out: matrix metalloproteinase-10 (MMP10), MMP10 (gene 4319); assay: LTEA_HepaRG_MMP10: Life Technologies and Expression Analysis (LTEA) Assay for matrix metalloproteinase-10 (MMP10) using HepaRG (AID 2283517)
Outline: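 HepaRG, collagen I, ~100,000 cells/well; serum-free induction medium; 48 h exposure, duplicate, 8-pt half-log to 100 uM, 0.5% DMSO. Readout: TaqMan qRT-PCR, normalized to ACTB/GAPDH/POLR2A; bidirectional fit vs DMSO.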

[13] = read-out: MYC, MYC (gene 4609); assay: LTEA_HepaRG_MYC: Life Technologies and Expression Analysis (LTEA) Assay for MYC using HepaRG (AID 2283518)
Outline: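 Expression changes were scored by TaqMan qRT-PCR with ACTB, GAPDH and POLR2A normalization. Cultures in serum-free induction medium received duplicate 8-point concentration series, highest 100 uM, for 48 h; DMSO (0.5%) served as baseline.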

[14] = read-out: matrix metalloproteinase-3 (MMP3), MMP3 (gene 4314); assay: LTEA_HepaRG_MMP3: Life Technologies and Expression Analysis (LTEA) Assay for matrix metalloproteinase-3 (MMP3) using HepaRG (AID 2283519)
Outline: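 Differentiated human HepaRG cells, plated 48 h on collagen I, were exposed in duplicate for 48 h in serum-free induction medium to eight half-log concentrations up to 100 uM in 0.5% DMSO. MMP3 mRNA was quantified by TaqMan qRT-PCR, normalised to ACTB, GAPDH and POLR2A.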

[15] = read-out: Paternally Expressed 10 (PEG10), PEG10 (gene 23089); assay: LTEA_HepaRG_PEG10: Life Technologies and Expression Analysis (LTEA) Assay for Paternally Expressed 10 (PEG10) using HepaRG (AID 2283520)
Outline: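 Differentiated HepaRG cells, plated 48 h then switched to serum-free induction medium, were exposed in duplicate for 48 h to eight half-log concentrations topping at 100 uM in 0.5% DMSO. PEG10 mRNA was quantified by TaqMan qRT-PCR, normalised to ACTB, GAPDH and POLR2A.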

[16] = read-out: Nuclear factor NF-kappa-B p105 subunit (Homo sapiens) (UniProt P19838); assay: LTEA_HepaRG_NFKB1: Life Technologies and Expression Analysis (LTEA) Assay for Nuclear Factor Kappa B Subunit 1 (NFKB1) using HepaRG (AID 2283521);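 note: TaqMan qRT-PCR transcript normalised to ACTB GAPDH and POLR2A housekeeping genes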
Outline: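 HepaRG, 48 h exposure; 8-pt half-log series from 100 uM in 0.5% DMSO; duplicates. Readout: NFKB1 mRNA by qRT-PCR (Fluidigm arrays), housekeeping-normalized. Gain/loss fit vs DMSO baseline.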

[17] = read-out: Protein phosphatase 2A (PPP2R4), PTPA (gene 5524); assay: LTEA_HepaRG_PPP2R4: Life Technologies and Expression Analysis (LTEA) Assay for Protein phosphatase 2A (PPP2R4) using HepaRG (AID 2283522)
Outline: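 Differentiated HepaRG cells in serum-free induction medium were exposed in duplicate for 48 h to eight concentrations, top 100 uM with half-log dilutions, in 0.5% DMSO. PPP2R4 mRNA was quantified by TaqMan qRT-PCR, normalized to ACTB, GAPDH and POLR2A.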

[18] = read-out: Phosphatase and tensin (PTEN), PTEN (gene 5728); assay: LTEA_HepaRG_PTEN: Life Technologies and Expression Analysis (LTEA) Assay for Phosphatase and tensin (PTEN) using HepaRG (AID 2283523)
Outline: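 Differentiated human HepaRG cells, plated 48 h then switched to serum-free induction medium, were exposed in duplicate for 48 h to eight half-log concentrations up to 100 uM in 0.5% DMSO. PTEN mRNA measured by TaqMan qRT-PCR, normalized to ACTB/GAPDH/POLR2A, bidirectional fit versus DMSO.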

[19] = read-out: solute carrier (SLC22A1), SLC22A1 (gene 6580); assay: LTEA_HepaRG_SLC22A1: Life Technologies and Expression Analysis (LTEA) Assay for solute carrier (SLC22A1) using HepaRG (AID 2283524)
Outline: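 Human HepaRG cells were plated 48 h, switched to serum-free induction medium, then exposed in duplicate for 48 h to 8-point half-log series from 100 uM in 0.5% DMSO. SLC22A1 mRNA measured by qRT-PCR, normalized to ACTB/GAPDH/POLR2A, fitted bidirectionally versus DMSO.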

[20] = read-out: Pyruvate Dehydrogenase Kinase 4 (PDK4), PDK4 (gene 5166); assay: LTEA_HepaRG_PDK4: Life Technologies and Expression Analysis (LTEA) Assay for Pyruvate Dehydrogenase Kinase 4 (PDK4) using HepaRG (AID 2283525)
Outline: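 Differentiated human HepaRG cells, pre-cultured 48 h, were exposed in duplicate for 48 h in serum-free induction medium to eight half-log concentrations up to 100 uM in 0.5% DMSO. PDK4 mRNA was quantified by qRT-PCR, normalized to ACTB, GAPDH and POLR2A, bidirectional fitting versus DMSO.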

Measured: outcome

Chain of Nuclear factor NF-kappa-B p105 subunit (Homo sapiens) (P19838 whole entry, looked up): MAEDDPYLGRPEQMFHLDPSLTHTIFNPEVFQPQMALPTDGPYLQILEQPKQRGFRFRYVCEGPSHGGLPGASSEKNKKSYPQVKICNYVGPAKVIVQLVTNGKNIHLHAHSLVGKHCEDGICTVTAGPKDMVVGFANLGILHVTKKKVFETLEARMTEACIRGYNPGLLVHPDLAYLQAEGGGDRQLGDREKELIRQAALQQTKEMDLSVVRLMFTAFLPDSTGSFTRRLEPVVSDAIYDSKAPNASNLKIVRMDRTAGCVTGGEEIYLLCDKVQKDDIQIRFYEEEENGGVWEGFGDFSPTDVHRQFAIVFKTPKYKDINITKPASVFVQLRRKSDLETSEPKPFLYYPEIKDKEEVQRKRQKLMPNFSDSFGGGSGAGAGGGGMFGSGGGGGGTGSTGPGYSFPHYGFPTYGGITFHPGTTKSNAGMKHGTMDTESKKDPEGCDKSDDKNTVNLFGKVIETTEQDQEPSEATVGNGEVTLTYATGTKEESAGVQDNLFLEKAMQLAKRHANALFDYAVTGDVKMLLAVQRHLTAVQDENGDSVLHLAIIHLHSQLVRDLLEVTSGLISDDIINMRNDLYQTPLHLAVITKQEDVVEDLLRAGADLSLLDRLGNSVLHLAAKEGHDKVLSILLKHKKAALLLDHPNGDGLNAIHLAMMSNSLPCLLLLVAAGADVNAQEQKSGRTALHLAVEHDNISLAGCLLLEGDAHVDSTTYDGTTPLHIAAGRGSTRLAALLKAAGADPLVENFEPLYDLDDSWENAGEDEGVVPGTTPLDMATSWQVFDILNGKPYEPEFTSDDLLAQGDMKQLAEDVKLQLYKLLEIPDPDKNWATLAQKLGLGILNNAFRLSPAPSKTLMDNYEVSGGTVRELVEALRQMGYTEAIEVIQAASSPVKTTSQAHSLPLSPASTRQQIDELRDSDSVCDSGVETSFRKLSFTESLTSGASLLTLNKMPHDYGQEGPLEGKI

COC(=O)c1ccc(O)cc1
inactive: all assays above

CCNc1cccc(C)c1
inactive: all assays above

CCCCCCCCCCCCCCCCCC(=O)O
not listed: [14] | [20]
inactive: all other assays above
